{
  "source": "PubChem BioAssay AID1619",
  "about": "(SRMLSC, 2009)",
  "note": "In all, about 220,000 compounds went through this assay and about 830 (0.38%) were called active. These entries were drawn from the full list. Potency and affinity values are given separately. Values without a mark were called inactive.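 How the source made its calls: active means compound inhibiting the enzyme by more than half at any dose during confirmatory dose-response retesting; inconclusive means strong single-dose inhibitors picked by rank but not retested; inactive means the rest.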",
  "data": [
    {"target": "Leucine aminopeptidase (Plasmodium falciparum (isolate 3D7)) (UniProt Q8IL11)", "sequence (Q8IL11 whole entry, looked up)": "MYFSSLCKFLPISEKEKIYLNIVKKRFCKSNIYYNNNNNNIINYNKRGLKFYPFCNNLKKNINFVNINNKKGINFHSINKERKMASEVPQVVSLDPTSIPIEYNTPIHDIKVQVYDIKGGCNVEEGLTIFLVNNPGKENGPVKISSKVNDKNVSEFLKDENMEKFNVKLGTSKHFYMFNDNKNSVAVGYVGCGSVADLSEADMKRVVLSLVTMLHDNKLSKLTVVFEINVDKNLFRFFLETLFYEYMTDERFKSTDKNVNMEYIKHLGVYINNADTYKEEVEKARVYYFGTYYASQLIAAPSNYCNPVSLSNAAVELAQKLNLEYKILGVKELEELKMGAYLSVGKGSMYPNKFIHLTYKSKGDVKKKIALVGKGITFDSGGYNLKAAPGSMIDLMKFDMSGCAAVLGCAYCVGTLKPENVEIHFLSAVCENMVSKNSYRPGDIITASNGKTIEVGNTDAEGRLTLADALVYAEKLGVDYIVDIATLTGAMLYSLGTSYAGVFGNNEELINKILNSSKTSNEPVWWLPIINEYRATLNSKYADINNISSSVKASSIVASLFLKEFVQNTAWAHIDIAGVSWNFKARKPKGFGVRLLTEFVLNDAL", "assay": "P. falciparum M17LAP inhibitors, primary screen, biochemical, fluorogenic H-Leu-NHMec substrate, 1536-well (AID 1619);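 further: plate controls were full reaction with DMSO carrier for no effect and no enzyme background for full effect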", "conditions": "recombinant M17LAP, H-Leu-NHMec fluorogenic kinetic assay; at 30 µM; active compounds read high", "units": {"inhibition": "%"}, "values": [
      {"smiles": "COC(=O)C(C)(C)ONC(=O)Nc1ccccc1Cl", "inhibition": -4.74},
      {"smiles": "CCN(CC)C(=O)c1ccc(N)cc1", "inhibition": 7.5},
      {"smiles": "COc1ccc(Oc2ccc(/C=C/C(=O)c3ccc(O)cc3)cc2[N+](=O)[O-])cc1", "inhibition": 12.4},
      {"smiles": "CC(C)(C)C1(C)OC(C(N)=O)C(C(N)=O)O1", "note": "(stereo unspecified)", "inhibition": 8.29},
      {"smiles": "Cc1cc(=O)oc2c1c(C(F)(F)F)nn2-c1ccccc1", "inhibition": 2.02},
      {"smiles": "CCOC(=O)C1CSC(CC(=O)Nc2ccc(OC(F)(F)F)cc2)C(=O)N1", "note": "(stereo unspecified)", "inhibition": 14},
      {"smiles": "CCOC(=O)C1CSC(CC(=O)Nc2ccc(Cl)cc2)C(=O)N1", "note": "(stereo unspecified)", "inhibition": 13.4},
      {"smiles": "CC(OC(=O)c1cn(-c2ccccc2)nc1-c1cccnc1)C(N)=O", "note": "(stereo unspecified)", "inhibition": 1.32},
      {"smiles": "O=C(COC(=O)c1ccc(S(=O)(=O)NCc2ccco2)cc1)Nc1ncc(Cl)cc1Cl", "inhibition": -2.24},
      {"smiles": "N/C(Cc1ccc(Cl)cc1Cl)=N\\OC(=O)c1ccccc1", "inhibition": 0.73},
      {"smiles": "CCOc1ccc(OCc2cccc(C(=O)N(CC)CC)c2)cc1", "inhibition": -4.73},
      {"smiles": "COc1ccc(OCc2cccc(C(=O)O)c2)cc1", "inhibition": 53.7},
      {"smiles": "O=C(Nc1ccc(C(=O)O)cc1)/C(=C\\c1ccco1)NC(=O)c1ccccc1", "inhibition": 45.7},
      {"smiles": "CN(C(=O)CSCC(=O)O)C1CCCCC1", "inhibition": -10.4},
      {"smiles": "CCOC(=O)/C(N=Nc1ccc(Cl)cc1)=C(/O)c1ccc([N+](=O)[O-])cc1", "inhibition": 3.08},
      {"smiles": "Nc1[nH]ncc1-c1ccc(F)cc1", "inhibition": 55.5},
      {"smiles": "Nc1[nH]ncc1-c1ccccc1", "inhibition": -3.57},
      {"smiles": "COC(=O)c1cc(C(=O)OC)n(Cc2ccc(Br)cc2)n1", "inhibition": -9.56},
      {"smiles": "CC(=O)c1c(C)[n+]([O-])c2ccc3c(non3O)c12", "inhibition": 10.2},
      {"smiles": "CC[n+]1ccccc1/C=C/c1ccc(N(C)C)cc1", "inhibition": 56.5},
      {"smiles": "CN(C)c1ccc(/C=C/c2ccc3c4ccccc4ccc3[n+]2-c2ccccc2)cc1", "inhibition": 13.1},
      {"smiles": "CC[n+]1ccc(/C=C/c2ccc(N(C)C)cc2)c2ccccc21", "inhibition": 50.7},
      {"smiles": "C[n+]1c(/C=C/c2ccc3c(c2)OCO3)ccc2ccccc21", "inhibition": 0.47},
      {"smiles": "C=CC(C)(C)c1cc2cc3ccoc3cc2oc1=O", "inhibition": 3.93},
      {"smiles": "Cc1nc(C)c(-c2ccn(S(=O)(=O)c3ccc(Cl)cc3)n2)o1", "inhibition": -15.8},
      {"smiles": "COC(=O)c1ccc(COc2ccc(C)cc2[N+](=O)[O-])o1", "inhibition": 5.81},
      {"smiles": "Cc1ccc(OCc2ccc(C(=O)NN)o2)c([N+](=O)[O-])c1", "inhibition": -2.38},
      {"smiles": "CCN1CCN(CCn2c(=S)[nH]c3cc4c(cc3c2=O)OCO4)CC1", "inhibition": 10.8},
      {"smiles": "COc1ccc(C2CCN(CC(=O)N(C)C)CC2O)cc1", "note": "(stereo unspecified)", "inhibition": -0.46},
      {"smiles": "Cc1ccccc1NC(=O)COC(=O)c1c[nH]c(=O)[nH]c1=O", "inhibition": -3.99},
      {"smiles": "CN(c1ccccc1C(=O)N1CCN(c2cccc(Cl)c2)CC1)S(C)(=O)=O", "inhibition": -10.5},
      {"smiles": "O=C1CC(=O)C(n2cncn2)C(c2cccc(Cl)c2)C1", "note": "(stereo unspecified)", "inhibition": -45.4},
      {"smiles": "O=C1CC(=O)C(n2cncn2)C(c2ccc(Cl)cc2)C1", "note": "(stereo unspecified)", "inhibition": 41.7},
      {"smiles": "COC(=O)COc1cc(Br)c(/C=C2/SC(=O)N(CC(=O)N3CCCC3)C2=O)cc1OC", "inhibition": 26.7},
      {"smiles": "CCOc1cc(/C=C2\\SC(=Nc3ccc(F)cc3)N(c3ccc(F)cc3)C2=O)ccc1OCC(=O)O", "inhibition": 42.8},
      {"smiles": "COc1cccc(/C=C2/SC(=O)N(C)C2=O)c1OCc1ccc(C(=O)O)cc1", "inhibition": 25.1},
      {"smiles": "COc1cc(/C=C2\\SC(=Nc3ccc(F)cc3)N(c3ccc(F)cc3)C2=O)ccc1OCC(=O)O", "inhibition": 38.3},
      {"smiles": "COC(=O)COc1ccc(/C=C2/SC(=O)N(CC(=O)N3CCCC3)C2=O)cc1Br", "inhibition": 14.7},
      {"smiles": "CCOc1ccc(C(=O)NCC(=O)N2CCc3ccccc3C2)cc1OCC", "inhibition": -4.26},
      {"smiles": "NC(=O)COc1ccccc1/C=C1/SC(=O)N(CC(=O)N2CCc3ccccc3C2)C1=O", "inhibition": -2.36},
      {"smiles": "CCOc1c(Br)cc(/C=C2/SC(=O)N(CC(=O)N3CCCC3)C2=O)cc1OC", "inhibition": -3.92},
      {"smiles": "COC(=O)c1cccc(NC(=O)Cc2nc(-c3ccccc3)sc2-c2ccc(C)cc2)c1", "inhibition": 1.12},
      {"smiles": "COc1ccc(CN2CCN(C)CC2)cc1OCc1ccccc1", "inhibition": -2.4},
      {"smiles": "Cc1ccc(C(=O)N2CCSC2=S)cc1", "inhibition": 8.96},
      {"smiles": "CCc1nc(Sc2nc(C)cc(C)n2)c2oc3ccccc3c2n1", "inhibition": -4.31},
      {"smiles": "CCOC(=O)c1ccc(S(=O)(=O)NNC(=O)COc2ccccc2C)cc1", "inhibition": -5.37}
    ]}
  ]
}
